Data on 14 molecules can be found in PubChem BioAssay (NCATS).

Assay [1] is described as follows: Quantitative High-Throughput drug screen in 47 multiple myeloma cell lines against the NCATS MIPE library collection: Delta47_JCRB cell viability assay (AID 1918925; further: nearly all actives have a fitted effect of over 45% in size). A digest of the protocol: (§1)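 Primary qHTS used for cherry-picking: cells at 500/well, library compounds for 48 h (37C, 5% CO2), luminescent ATP assay.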
Assay [2] in a line: Quantitative High-Throughput drug screen in 47 multiple myeloma cell lines against the NCATS MIPE library collection: EJM_DSMZ cell viability assay (AID 1918926; further: nearly all actives have a fitted effect of over 30% in size). A digest of the protocol:
as §1

Assay [3] is described as follows: Quantitative High-Throughput drug screen in 47 multiple myeloma cell lines against the NCATS MIPE library collection: AMO1_DSMZ cell viability assay (AID 1918927; further: nearly all actives have a fitted effect of over 30% in size). In short, it runs like this: as §1
A short description of assay [4]: Quantitative High-Throughput drug screen in 47 multiple myeloma cell lines against the NCATS MIPE library collection: ARD_JJKsccE7 cell viability assay (AID 1918929). In short, it runs like this: as §1
The nature of assay [5]: Quantitative High-Throughput drug screen in 47 multiple myeloma cell lines against the NCATS MIPE library collection: KHM11_PLB cell viability assay (AID 1918962). Further: nearly all actives have a fitted effect of over 35% in size. A digest of the protocol: (§2)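 Viability readout: CellTiter-Glo luminescence following 5 min room-temperature incubation with reagent. Prior exposure: 48 h, 37C, humidified 5% CO2, 500 cells per well.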
Assay [6] is described as follows: Quantitative High-Throughput drug screen in 47 multiple myeloma cell lines against the NCATS MIPE library collection: JIM3_ECACC cell viability assay (AID 1918963; further: nearly all actives have a fitted effect of over 35% in size). A digest of the protocol: as §2
Assay [7] can be described thus: Quantitative High-Throughput drug screen in 47 multiple myeloma cell lines against the NCATS MIPE library collection: JIM1_ECACC cell viability assay (AID 1918964). A digest of the protocol: as §1
The nature of assay [8]: Quantitative High-Throughput drug screen in 47 multiple myeloma cell lines against the NCATS MIPE library collection: INA6_PLB cell viability assay (AID 1918965; further: nearly all actives have a fitted effect of over 55% in size). A digest of the protocol:
(§3)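 Approved and investigational drugs from MIPE 4.0 were added by pin tool to 500 cells per well. After 48 hours at 37C, ATP-based CellTiter-Glo luminescence indicated remaining viability.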

Assay [9] can be described thus: Quantitative High-Throughput drug screen in 47 multiple myeloma cell lines against the NCATS MIPE library collection: JJN3_DSMZ cell viability assay (AID 1918966; further: nearly all actives have a fitted effect of over 50% in size). A digest of the protocol: as §1
Assay [10] in a line: Quantitative High-Throughput drug screen in 47 multiple myeloma cell lines against the NCATS MIPE library collection: H1112_PLB cell viability assay (AID 1918967; further: nearly all actives have a fitted effect of over 30% in size). A digest of the protocol:
as §1

Assay [11] can be described thus: Quantitative High-Throughput drug screen in 47 multiple myeloma cell lines against the NCATS MIPE library collection: Karpas620_DSMZ cell viability assay (AID 1918959). Further: nearly all actives have a fitted effect of over 30% in size. In short, it runs like this:
as §2

The nature of assay [12]: Quantitative High-Throughput drug screen in 47 multiple myeloma cell lines against the NCATS MIPE library collection: KMM1_JCRB cell viability assay (AID 1918960). Further: nearly all actives have a fitted effect of over 30% in size. A digest of the protocol:
(§4)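 Myeloma cells, 500 per well, were exposed to MIPE 4.0 drugs by pin transfer for 48 h at 37 °C, 5% CO2. Viability was read as ATP luminescence with CellTiter-Glo, normalised to DMSO-only (100%) and medium-only (0%) wells.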

Assay [13] can be described thus: Quantitative High-Throughput drug screen in 47 multiple myeloma cell lines against the NCATS MIPE library collection: Karpas417_ECACC cell viability assay (AID 1918961). The settings on record: Karpas417 myeloma viability, CellTiter-Glo ATP luminescence, 48 h; viability (% of DMSO): at 45.8 µM (top of the series). In short, it runs like this:
as §3

Assay [14] is described as follows: Quantitative High-Throughput drug screen in 47 multiple myeloma cell lines against the NCATS MIPE library collection: ARP1_JJKsccF8 cell viability assay (AID 1918928; further: nearly all actives have a fitted effect of over 40% in size). In short, it runs like this:
as §4

Inconclusive results are not listed. The source made the active and inactive calls. The call rests on the fitted dose curve; in most records, active means well fitted curve in the direction sought with a large enough effect; inconclusive means small, poorly fitted or top-dose-only effect, or another doubt; inactive means no such curve, though single readings can be large; an effect the other way counts as inactive or inconclusive.
Potency means the concentration at half of the fitted maximal effect.

On to `CC(C)n1c(C=C[C@H](O)C[C@H](O)CC(=O)O)c(-c2ccc(F)cc2)c2ccccc21`, for which the Potency in assay [1] is 18.7 µM (active); in assay [3] it was 16.6 µM (active); in assay [4], 9.35 µM (active); in [5] it was 14.8 µM (active); in assay [6], 16.6 µM (active); in assay [7], 7.43 µM (active). Further, the values for the Potency in assay [8] and in assay [10] were 10.5 µM (active) and 16.6 µM (active), respectively. Also, the Potency entry in assay [2] and in [9] was “inactive” each time.

Turning to `CC(=O)N1CCN(c2ccc(OCc3nn(C)c(C)c3-c3cccc4c(CCCOc5cc(C)c(Cl)c(C)c5)c(C(=O)O)n(Cc5cccnc5)c34)cc2)CC1`, the Potency was 4.69 µM (active) in assay [1]; 20.9 µM (active) in assay [2]; 6.62 µM (active) in [3]; 20.9 µM (active) in [4]; 26.4 µM (active) in assay [11]; 1.66 µM (active) in assay [8]. For the same molecule, the Potency in assay [10] is 7.43 µM (active).

Regarding `O=c1[nH]c(=O)n([C@H]2C[C@@H](O)[C@@H](CO)O2)cc1C(F)(F)F`, the Potency is 5.26 µM (active) in assay [1]; 1.66 µM (active) in assay [2]; 1.32 µM (active) in assay [4]; 1.87 µM (active) in assay [8]; 5.26 µM (active) in assay [10]. Besides, the Potency entry in assay [11], in assay [6] and in assay [9] was “inactive” in each case.

On to `CC[C@H](C)n1cc(C)c2c(C(=O)NCc3c(C)cc(C)[nH]c3=O)cc(-c3ccc(N4CCNCC4)nc3)cc21`, for which the Potency in [1] was 20.9 µM (active); in assay [2], 20.9 µM (active); in [5] it was 29.6 µM (active); in assay [8], 18.7 µM (active). The Potency entry in assay [3], in assay [11], in assay [12] and in assay [7] was “inactive” in each case.

`CCC(=O)OCC(=O)[C@@]1(OC(=O)CC)[C@@H](C)C[C@@H]2[C@H]3CCC4=CC(=O)C=C[C@]4(C)[C@@]3(F)[C@@H](O)C[C@@]21C`: the Potency entry in assay [1], in assay [5] and in [10] was “inactive” throughout. Besides, the Potency is 9.35 µM (active) in assay [3]; 2.09 µM (active) in [4]; 2.35 µM (active) in assay [11]; 0.0935 µM (active) in assay [13]; 6.62 µM (active) in assay [7].

Take `CO[C@H]1/C=C\O[C@@]2(C)Oc3c(C)c(O)c4c(O)c(c(C=NN5CCN(C6CCCC6)CC5)c(O)c4c3C2=O)NC(=O)C(C)=CC=C[C@H](C)[C@H](O)[C@@H](C)[C@@H](O)[C@@H](C)[C@H](OC(C)=O)[C@H]1C`: the Potency is 0.833 µM (active) in assay [2]; 10.5 µM (active) in assay [14]; 1.05 µM (active) in [4]; 0.264 µM (active) in [11]; 0.118 µM (active) in assay [5]; 6.62 µM (active) in assay [9]. In assay [10], the Potency is 1.18 µM (active).

In the case of `CO[C@H]1O[C@@H]2O[C@@]3(C)CC[C@@H]4[C@@H](C)CC[C@@H]([C@H]1C)[C@@]24OO3`, the Potency in [2] is 1.48 µM (active); in assay [3] it was 1.87 µM (active); in [14] it was 16.6 µM (active); in [12], 1.32 µM (active); in assay [8], 0.469 µM (active); in assay [9], 5.9 µM (active). Further, in [10], the Potency was 7.43 µM (active).

Consider `Nc1nc(Cl)nc2c1ncn2[C@@H]1O[C@H](CO)[C@@H](O)[C@H]1F`, for which the Potency in assay [3] is 0.0418 µM (active); in assay [14], 2.35 µM (active); in assay [4], 0.418 µM (active); in assay [11], 0.469 µM (active); in assay [5], 0.0148 µM (active); in assay [6], 0.418 µM (active). For the same molecule, the Potency in assay [9] was 0.372 µM (active).

In the case of `Cn1c(=O)c(Oc2ccc(F)cc2F)cc2cnc(NC3CCOCC3)nc21`, the Potency entry in assay [2], in assay [11], in assay [6] and in assay [10] was “inactive” each time. Also, the Potency in [4] was 0.0074 µM (active).

Take `COc1cc(N2CCN(C)CC2)ccc1Nc1nc(N)c(C(=O)c2c(Cl)cccc2Cl)s1`: the figures for the Potency in [2], in assay [3] and in [12] were 23.5 µM (active), 18.7 µM (active) and 18.7 µM (active), respectively. The Potency entry in assay [10] is “inactive”.

For `CC(C)(C)c1[nH]cnc1C=c1[nH]c(=O)c(=Cc2ccccc2)[nH]c1=O`, the Potency entry in [3], in assay [4], in assay [12], in [6] and in assay [7] was “inactive” in each case. In [9], the Potency is 0.0481 µM (active).

Take `C[C@H](CCC(=O)O)[C@H]1CC[C@H]2[C@H]3[C@@H](CC[C@]12C)[C@@]1(C)CC[C@@H](O)C[C@H]1C[C@@H]3O`: the Potency result in assay [2] and in assay [6] was “inactive” in each case. Also, the Potency in [14] was 1.48 µM (active).

On to `Cc1ccc(S(=O)(=O)OCC(=O)Nc2ccc(C(=O)O)c(O)c2)cc1`, for which the Potency is 16.6 µM (active) in [1]; 23.5 µM (active) in assay [6]; 13.2 µM (active) in assay [8]; 16.6 µM (active) in [9]; 20.9 µM (active) in assay [10]. The Potency entry in assay [14], in [4], in [11] and in assay [12] was “inactive” each time.

As for `NC(=O)c1nnn(Cc2cc(Cl)c(C(=O)c3ccc(Cl)cc3)c(Cl)c2)c1N`, the Potency in assay [12] is 5.9 µM (active); in [8] it was 14.8 µM (active); in assay [9] it was 20.9 µM (active). Also, the Potency entry in assay [13] and in assay [5] was “inactive” throughout.
